Only some compounds are listed: those with a hit (about 3.5% of all), similar ones and a draw of the others.
FBA Mtb inh: inhibits M. tuberculosis FBA enzyme. purified M. tuberculosis FBA, fluorescence read-out. inhibition, % at 1 µM. actives 2.3% (n = 360,000). AID 588726; in the data active means inhibition above about 27%;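 further: 0% = vehicle and 100% = reference inhibitor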
Target sequence (P9WQA3 whole entry, looked up): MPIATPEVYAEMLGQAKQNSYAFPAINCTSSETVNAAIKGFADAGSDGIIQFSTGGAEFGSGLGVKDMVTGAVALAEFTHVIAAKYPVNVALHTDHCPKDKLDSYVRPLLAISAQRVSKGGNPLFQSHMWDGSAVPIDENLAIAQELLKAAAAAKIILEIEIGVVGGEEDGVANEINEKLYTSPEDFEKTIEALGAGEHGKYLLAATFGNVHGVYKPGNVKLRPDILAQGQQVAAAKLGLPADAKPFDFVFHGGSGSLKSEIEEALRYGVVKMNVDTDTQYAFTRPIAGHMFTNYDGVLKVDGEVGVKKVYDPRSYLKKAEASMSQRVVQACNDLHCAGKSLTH
UGM FP inh: inhibitors of M. tuberculosis UDP-galactopyranose mutase. AID 504406. purified UGM, fluorescence polarization probe displacement. actives 0.06% (n = 320,000). inhibition, % at 10 µM; in the data active means inhibition above about 10%, passing the limit was not always enough; inconclusive means no clear call, values can overlap the other calls
Rv3671c protease: Rv3671c (M. tuberculosis) protease inhibition | P9WHR9 | AID 2606 | actives 0.048% (n = 320,000) | inhibition, % at 5.96 µM; in the data active means inhibition above about 38%;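 further: extracellular domain of Rv3671c used as enzyme; 0% = enzyme with DMSO and 100% = no enzyme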
GDH-TPI counter-1: inhibits GDH-TPI coupling enzymes, artifact for Mtb FBA screen; actives 1.2% (n = 360,000); inhibition, % at 4.8 µM; AID 588335; GDH-TPI coupled enzyme counterscreen, NADH absorbance; in the data active means inhibition above about 30%;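 further: 0% = DMSO wells and 100% = wells lacking the enzyme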
Mtb bLac sens: beta-lactam sensitization of Mtb H37Rv; AID 434955; actives 0.27% (n = 330,000); inhibition, % at 25 µM; M. tuberculosis H37Rv growth with meropenem, percent inhibition;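 further: growth measured after seven days incubation then overnight dye step; 0% = bacteria only wells and 100% = bacteria with antibiotic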
DNA intercalat: counter-screen: DNA intercalators; acridine orange-DNA binding, fluorescence polarization; actives 60% (n = 35); AID 463198; shares compounds with UGM FP inh; AC50, µM;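 active means fitted AC50 no greater than ten times the top concentration tested, cut at about 17 µM in these data; inconclusive means flat fit with 30 to 70% signal change, or an unreliable fit; inactive means AC50 beyond ten times the top concentration tested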
Mtb FBA confirm: confirmation of M. tuberculosis fructose-bisphosphate aldolase inhibitors; shares compounds with FBA Mtb inh; purified M. tuberculosis FBA, fluorescence read-out; inhibition, % at 1 µM; actives 78% (n = 5,600); in the data active means inhibition above about 27%;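 further: 0% = vehicle wells and 100% = reference inhibitor wells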
GDH-TPI counter-2: GDH-TPI inhibition counter-screen for FBA inhibitors; shares compounds with FBA Mtb inh; actives 81% (n = 5,600); inhibition, % at 1 µM; GDH-TPI coupled enzyme counterscreen, fluorescence; in the data active means inhibition above about 10%
GDH-TPI DR: inhibits GDH-TPI coupling enzymes in dose response | AID 652145 | GDH-TPI coupled enzyme assay, fluorescence, artifact counterscreen | IC50, µM | shares compounds with FBA Mtb inh | actives 79% (n = 170)
Numbers without * were called inactive; ? = inconclusive; / = no result shown; + = active, no number. Unless noted, how the calls were made is not given here.

SMILES	FBA Mtb inh	UGM FP inh	Rv3671c protease	GDH-TPI counter-1	Mtb bLac sens	Mtb FBA confirm	GDH-TPI counter-2	others
Nc1ccc(O)c(-c2nc3ccccc3s2)c1	4	1	0	23	-6	/	/
C(=N\Nc1nc(N2CCOCC2)nc(N2CCOCC2)n1)/c1cccnc1	-1	-3	-2	11	-8	/	/
COP(=O)(OC)c1nc(-c2ccccc2)oc1NCc1ccccc1	107*	-2	-4	5	5	86*	70*
Cc1ccc(Cc2c(-c3cccc(Cl)c3)nc3ccc(Cl)cn23)cc1	4	/	/	/	/	/	/
CC(C)c1ccccc1NC(=O)COC(=O)c1cc([N+](=O)[O-])ccc1N1CCOCC1	-3	3	-3	8	1	/	/
Cc1ccc(NC(=O)C(C)SCc2nc3sc4c(c3c(=O)[nH]2)CCCC4)nc1 (configuration not stated)	10	1	-9	6	-12	/	/
c1ccc2c(c1)nc(N1CCOCC1)c1c3ccccc3[nH]c21	31*	1	0	-1	94	62*	63*
O=C(Nc1ccccc1C(=O)N/N=C/c1ccco1)c1ccccc1Cl	0	-3	-12	28	12	/	/
O=c1oc(-c2ccc(O)c(O)c2)cc2cccc(O)c12	-1	/	-24	13	-2	/	/
NNC(=O)C1C(O)CCC2CN3CCc4c([nH]c5ccccc45)C3CC21 (configuration not stated)	2	/	/	-2	/	/	/
Cc1cc2nc(/C=C/c3nc4cc(C)c(C)cc4[nH]3)[nH]c2cc1C	37*	0	9	8	4	150*	85*
COc1ccc(-c2cc3ccccc3[nH]2)cc1	29*	-2	7	0	6	74*	62*
CC1Cc2ccccc2N1C(=O)CSc1ncccn1 (configuration not stated)	-1	4	-5	-8	0	/	/	DNA intercalat=>35
CCc1ccc(NC(=O)Cc2cn(C)c3ccccc23)cc1	1	0	-5	-3	-1	/	/
COc1cc2cc(CN(Cc3cccnc3)C(=O)Nc3ccccc3)c(=O)[nH]c2cc1OC	10	-3	1	-3	-3	/	/
CCOc1ccc2oc(C(=O)OCC(=O)NC3CCCC3)c(C)c2c1	31*	2	-10	2	-8	14	9	GDH-TPI DR=6.7*
Nc1nonc1C(=O)NCCNC(=O)c1ccc(Cl)c(Cl)c1	-6	0	1	-1	-2	/	/
Cc1cc(C(=O)NNC(=S)Nc2ccccc2)nn1C	2	4	6	1	2	/	/
CCOC(=O)c1sc(N/N=C/c2ccc(N(C)C)cc2)nc1C	3	-4	-5	18	13	/	/
CCCc1nc2ccc(C)cn2c1Cc1cccc(Cl)c1	27*	/	/	/	/	+	168*
O=C(CN(C(=O)CCC(=O)Nc1nccs1)c1ccc(F)cc1)NCc1ccc(F)cc1	2	0	-6	7	-3	/	/
CCOC(=O)Cc1c(C)nc2c(-c3cccc(Br)c3)c[nH]n2c1=O	41*	-3	12	6	98	21	21*
Cc1cc(N2CCOCC2)nc2cc(O)ccc12	32*	-1	-4	14	-6	87*	70*
O=C(O)c1cc(S(=O)(=O)Nc2ccc(OCc3ccccc3)cc2)ccc1Br	-1	-1	3	0	80	/	/
COc1ccc(Cl)cc1S(=O)(=O)N(C)CC(=O)NCc1ccccn1	-4	-4	1	-1	-6	/	/
SMILES	FBA Mtb inh	UGM FP inh	Rv3671c protease	GDH-TPI counter-1	Mtb bLac sens	Mtb FBA confirm	GDH-TPI counter-2	others
COc1ccc2nc3oc(C(=O)N4CCCCC4)cc3cc2c1	57*	-2	-2	24	67	84*	63*
CC(C)CCC(CCNCc1ccccn1)c1ccc(Cl)cc1 (configuration not stated)	3	-2	3	-5	55	/	/
O=C(CCCN1C(=O)c2cccc3cccc(c23)C1=O)N1CCN(c2ccccc2)CC1	8	3	3	17	1	/	/	DNA intercalat=>35
CC1(C)Cc2c(cnn2-c2ccc(F)cc2)C(NC(=O)CCc2ccncc2)C1 (configuration not stated)	-3	/	/	-3	/	/	/
O=C(O)C1CCN(C(=O)COc2ccc3c4c(c(=O)oc3c2)CCC4)CC1	41*	1	5	16	-5	124*	79*
O=C(O)c1ccccc1NC(c1ccccc1)c1ccc2cccnc2c1O (configuration not stated)	38*	/	/	13	/	+	+
COc1ccc2oc(=O)c(C(=O)NC(C)c3ccccc3)cc2c1 (configuration not stated)	44*	2	-5	12	-7	142*	87*
O=[N+]([O-])c1ccc2c(c1)S(=O)c1ccccc1-2 (configuration not stated)	27*	0	7	26	-4	147*	110*
O=C(Cc1ccccc1)Nc1ccc2c(c1)C(=O)N(CC1CCCO1)C2=O (configuration not stated)	31*	0	2	1	2	149*	99*
COC(=O)CSc1nc2ccc(C)cc2[nH]1	-2	-2	-9	7	-5	/	/
COc1ccc(-n2c(C)nnc2SCC(=O)NC2CC2)cc1	92*	-2	-7	-3	10	42*	34*
Nc1cc(OC(=O)c2ccco2)nn1S(=O)(=O)c1ccc(F)cc1	30*	2	-7	-5	4	+	142*
O=C(COC(=O)c1ccc[nH]c1=O)Nc1cc(S(=O)(=O)N2CCCCCC2)ccc1Cl	1	/	/	0	/	/	/
COc1cc(OC)c2ccc(=O)oc2c1	+	/	-6	13	-11	/	/
Cc1ccc(C(=O)CCC(=O)N2CCN(C/C=C/c3ccccc3)CC2)cc1	-3	/	/	4	/	/	/
CCOC(=O)C1CCN(Cc2ccccn2)CC1	/	1	-3	/	-6	/	/
COc1ccc(C2CC3(O)NC(=O)C(C#N)(C3C)C2(C#N)C#N)cc1 (configuration not stated)	-2	-2	0	-19	-9	/	/
COc1ccc(N(C)C(=O)C2CCCN2S(=O)(=O)c2cccc3nsnc23)c(OC)c1 (configuration not stated)	3	-1	-3	22	2	/	/
O=C(/C=C/c1ccco1)NCc1ccc2c(c1)OCO2	-8	-4	-6	6	3	/	/
Cc1ccc2c(CN3CCN(Cc4ccccc4)CC3)cc(=O)oc2c1C	1	1	0	3	4	/	/
O=c1[nH]c2ccccc2nc1-c1cccs1	104*	-3	-8	15	-5	143*	107*
